Shown are actives, neighbours in structure and some others; about 2.2% of the full set was active somewhere.
HIF-2a block = HIF-2a reporter inhibitors, primary screen, luminescence, 786-0 RCC cells; 360,000 tested, 0.72% active; inhibition, % at 18.8 µM; 786-0 RCC cells HIF-2a reporter, luciferase luminescence, overnight; AID 624352, 2012;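 active = inhibition of the luminescence signal of 40% or more relative to plate controls, in a single-dose primary screen at 18.75 µM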
KKLEB cytotox = cytotoxicity in KKLEB CF airway cells, primary screen, cytotoxicity control for CF NF-kB inhibitor project, cell-based, uHTS, fluorescence assay plates | activity change (cytotoxicity), % at 5 µM | KKLEB CF airway cells viability, ATPlite luminescence, overnight; active compounds read low; cells stimulated with P. aeruginosa culture filtrate | 360,000 tested, 0.36% active | AID 602141, 2011;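 active = corrected activity change at or below -50% at 5 µM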
TRAIL sens C8 = viability loss with TRAIL in NB7+C8 cells, primary screen, TRAIL sensitizer project, cell-based, ATPlite luminescence. 360,000 tested, 1% active. inhibition (viability loss, TRAIL sensitization), % at 10 µM;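 active = compounds causing at least 50% loss of cell viability in the single-dose screen, relative to plate controls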
hiPSC survival = enhancers of single-cell hiPSC survival, primary screen, ATPlite luminescence | 100% = ROCK inhibitor wells, 0% = DMSO | survival enhancement, % at 20 µM | 360,000 tested, 0.044% active | AID 602274, 2012; in the data active = survival enhancement above about 18%;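 note: cells exposed to compounds for 16 hours before the ATP read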
CF NFkB block = inhibitors of PAF-induced NF-kB signaling, primary screen, cell-based, GFP fluorescence, uHTS; KKLEB NF-kB-GFP reporter, GFP fluorescence overnight; inhibition, % at 5 µM; 360,000 tested, 0.86% active; AID 588850, 2011;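 active = at least 50% inhibition at 5 µM, scaled per plate between neutral and stimulator controls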;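 note: PAF is a Pseudomonas aeruginosa culture filtrate used as stimulus; plate controls were PAF-stimulated DMSO wells for no effect and unstimulated DMSO wells for full effect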
PPC-1+TRAIL kill = compounds killing PPC-1 cancer cells with TRAIL present, primary screen, TRAIL potentiator project, ATPLite luminescence, uHTS; AID 1443, 2008; cell killing (% activity), % at 4 µM or 5 µM; PPC-1 cells + TRAIL, ATPLite viability luminescence; 220,000 tested, 0.41% active;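 active = cell killing above 50% in the first pass at 4 µM, then a duplicate retest at 5 µM averaging 50% or more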;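 note: plate controls were cells with TRAIL plus DMSO for no effect and medium-only wells lacking cells for full effect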
Active calls of the source: *; . = no result given.

SMILES | HIF-2a block | KKLEB cytotox | TRAIL sens C8 | hiPSC survival | CF NFkB block | PPC-1+TRAIL kill
COc1ccccc1-c1cc(C(F)(F)F)nc(S(=O)(=O)CCCC(=O)O)n1 | -1 | -40 | -16 | -1 | 33 | 13
CCCCNC(=O)C1(C)CCN1C(=O)c1cncc(Br)c1 (centres undefined) | 5 | 4 | -18 | 0 | -7 | .
COc1cc(OC)c2c(-c3cccc(-c4sccc4C(C)=O)c3)cc(=O)oc2c1 | -4 | -24 | 13 | -3 | 60* | .
Cc1cccc(C(=O)NNC2=CC(=O)CC(C)(C)C2)c1O | -77 | -8 | 5 | 2 | 18 | -4
CC12CCC(=O)N1C(C(=O)Nc1ccc(Br)cc1Cl)CS2 (centres undefined) | 9 | -9 | -16 | 0 | -19 | .
Cc1cccc(-c2nnn3c2nc(NCCc2ccc(S(N)(=O)=O)cc2)c2ccccc23)c1 | -6 | -52* | 24 | 1 | 36 | 18
Cc1ccc(CN(C)C(=O)COC(=O)CSc2cc(C)c3ccccc3n2)cc1 | 13 | -7 | -19 | 0 | 27 | .
c1ccc(Nc2nnc(-c3cccnc3)s2)cc1 | -123 | -6 | 53* | 0 | -12 | .
N=c1oc2cc(O)ccc2cc1C(=O)Nc1ccc(Cl)cc1 | -156 | 8 | 49* | -1 | 0 | .
COc1ccc(/C=C/C(=O)Nc2cc(C)nn2-c2nc3ccccc3[nH]2)cc1 | -224 | -45 | 71* | -2 | 7 | 49
N/C(=N\OC(=O)c1cccc(Cl)c1)c1cccnc1 | -211 | 3 | 64* | -2 | -7 | 21
CN(C)C(=O)c1nc2ccccc2s1 | -138 | -2 | 22 | -1 | -10 | 12
N#Cc1ccc(C(=O)Nc2nc3ccccc3[nH]2)cc1 | -187 | 1 | 39 | -1 | 14 | .
COc1ccc(NC2=Nc3ccccc3N3C2=Nc2c(c(C)nn2-c2ccc(C)cc2)C3c2cccnc2)cc1 (centres undefined) | -9 | 27 | -7 | 4 | -15 | 11
CCc1ccc(C(=O)Cn2ccsc2=N)cc1 | -315 | 0 | 59* | 0 | -36 | .
O=C(CSc1nc2ccccc2[nH]1)Nc1ccc(N2CCOCC2)cc1 | -7 | -9 | 0 | 0 | -10 | .
CSc1cc(C)n(-c2ccc(Cl)cc2)c(=S)c1C(C)=O | 13 | 1 | -3 | -2 | -2 | 2
c1ccc(-c2ccc(-c3cn4c(n3)CCC4)cc2)cc1 | -158 | -23 | 72* | -5 | -17 | 50
C[C@@H]1CN([C@@H](C)CO)C(=O)c2cc(NC(=O)c3ccccc3)ccc2O[C@@H](C)CCCCO[C@@H]1CN(C)S(=O)(=O)c1ccc(F)cc1 | 3 | 2 | 3 | 3 | 5 | .
C/C(=N\Nc1nncc2ccccc12)c1ccc(O)cc1 | -216 | -17 | 60* | -1 | -11 | .
CCc1ccc(NC(=O)C(CC)Sc2nc3cc4c(cc3c(=O)n2Cc2ccco2)OCO4)cc1 (centres undefined) | 0 | -63* | -5 | -2 | 48 | 18
COc1ccc2cc3c(N)nn(C(=O)C4CCC(C(C)(C)C)CC4)c3nc2c1 (centres undefined) | 23 | -7 | 20 | -1 | 82* | -9
CCCC(=O)O[C@]1(C(=O)CO)CC[C@H]2[C@@H]3CCC4=CC(=O)CC[C@]4(C)[C@H]3[C@@H](O)C[C@@]21C | 23 | 12 | -3 | -1 | 95* | 8
c1ccc2nc3c(nc2c1)[nH]c1ccccc13 | -193 | 5 | 52* | -1 | -73 | 31
Cc1cccc(CCNS(=O)(=O)c2ccc3c(c2)CCN3C(=O)CCC(=O)O)c1 | -5 | -5 | -7 | 0 | -32 | .
SMILES | HIF-2a block | KKLEB cytotox | TRAIL sens C8 | hiPSC survival | CF NFkB block | PPC-1+TRAIL kill
CC1CCc2c(sc(/N=C/c3cccnc3)c2C(N)=O)C1 (centres undefined) | -109 | -1 | 6 | 0 | 2 | 15
COc1cc(CCNC2=CC(=O)c3ncccc3C2=O)ccc1O | 39 | -2 | 58* | -2 | 78* | .
CC1(C)N=C(N)N=C(N)N1CCCCc1ccccc1 | 19 | 5 | 67* | 2 | -17 | .
Cc1nn(-c2ccccc2)c(Cl)c1/C=N/NC(=O)c1ccn[nH]1 | -76 | -13 | 75* | 0 | -5 | .
Cn1c(N)c(C(=O)CSc2nc(C3CC3)n(-c3ccccc3)n2)c(=O)[nH]c1=O | 10 | 5 | 1 | 0 | -14 | .
Cn1c2c(c3ccccc31)CCN1CCC[C@]21c1ccccc1 | 31 | 13 | 4 | -1 | -26 | .
CC(C)(C)c1ccc(NC(=O)COC(=O)c2ccc3ncsc3c2)cc1 | 27 | 5 | 1 | 0 | 32 | .
Fc1ccc(Nc2nc(-c3ccncc3)nc3ccccc23)cc1F | 10 | -9 | -14 | -1 | -21 | -6
Cc1nn(C(C)C(=O)NC2CCC(C)CC2)c(=O)c2nn(-c3ccccc3)c(C)c12 (centres undefined) | -101 | -1 | 2 | 0 | -23 | .
CS(=O)(=O)c1nc([N+](=O)[O-])nn1CCCc1ccccc1 | 18 | -44 | -5 | -1 | 90* | .
COc1ccnc2c1c(=O)n(Cc1ccc(Cl)cc1)c(=O)n2C | 1 | 5 | 1 | 0 | -36 | .
O=C(CN1CCN(Cc2ccccc2)CC1)Nc1ccc([N+](=O)[O-])cc1C(=O)Nc1ccccc1F | 27 | -29 | 4 | 2 | 18 | 17
CCCCCCCC[n+]1cccc2c3ccccc3ccc21 | -40 | -27 | 59* | -5 | 38 | 44
CC1=NNC(=O)/C1=C\c1cn(-c2ccccc2)nc1-c1ccc(F)cc1 | 94* | -83* | 86* | 1 | 91* | 22
Cc1ccc(-n2c(C)cc(C(=O)COC(=O)C3=NNC(=O)CC3)c2C)cc1 | 50* | -2 | 2 | 3 | 9 | -36
O=C1C=C(Nc2ccccc2)c2ccccc2C1=O | 15 | -25 | 34 | 0 | 72* | 2
O=C(NCc1ccc(F)cc1)C(c1ccccc1)c1ccccc1 | 21 | 4 | -10 | 0 | -12 | .
CN(C)C(=O)[C@H]1C[C@H]1[C@@H](O)[C@H](CO)NC(=O)[C@H](Cc1ccccc1)NC(=O)OC(C)(C)C | 13 | -17 | 1 | -1 | 6 | .
c1ccc2c(-c3cccc4nccn34)cncc2c1 | 19 | -14 | -2 | 4 | 32 | .
O=[N+]([O-])c1cc(/C=N/Nc2nc3ccccc3[nH]2)c(O)cc1O | . | . | . | . | . | 53*
COC(=O)C1=C(CN2CCCc3ccccc32)NC(=O)NC1c1ccc(F)cc1 (centres undefined) | 63* | -4 | 14 | -2 | -29 | -9
Cc1ccc(-n2nc3ccc(N)cc3n2)cc1 | 2 | -4 | 49 | -5 | -17 | 26
CC(C)C(C(=O)NCC1CCCO1)N(CC1CCCO1)C(=O)CNS(=O)(=O)c1ccccc1 (centres undefined) | 12 | -7 | 9 | 0 | 0 | .

High-throughput results: PubChem BioAssay, Sanford-Burnham Center for Chemical Genomics
